An excerpt weighted towards active compounds, which were near 11% of everything screened.
NPSR antagonist: blocks cAMP signaling of the human neuropeptide S receptor | AID 1461 | CHO-NPSR cells, cAMP TR-FRET, antagonist mode | Q6W5P4 | actives 1% (n = 220,000) | Potency, µM (titrated, usually from 38.3 µM), actives largely listed as inhibitors; note: nearly all actives have a fitted effect of over 50% in size
IMPase cell inh: cell-permeable inhibitors of inositol monophosphatase (IMPase). inhibition (IP1 accumulation), % at 46.1 µM. 120,000 tested, under 10 active. AID 901. P97697. CHO-M1 cells, IP1 accumulation, HTRF TR-FRET ratio; active = well fitted curve in the direction sought with a large enough effect in the signal ratio, not every such curve was filed as active; inconclusive = small, poorly fitted or top-dose-only effect, or a change in a side signal; inactive = no such curve, though single readings can be large or run the other way; the % refers to the signal ratio;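 note: cells stimulated with carbachol in lithium chloride buffer; higher means more IMPase inhibition seen as more IP1 and lower FRET ratio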
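Cellular IMPase inhibition is scored as a rise in cytosolic IP1, detected by competitive TR-FRET between d2-labelled IP1 and a europium anti-IP1 antibody. M1-expressing CHO cells were stimulated with carbachol for 30 min at 37C, with lithium (50 mM LiCl) present in the buffer.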
PNC assembly inh: perinucleolar compartment assembly inhibition | PC3M PTB-GFP, PNC prevalence imaging, 16 h; hits give low values | activity change (PNC), negative = inhibition, % at 10 µM | AID 2417 | actives 3.1% (n = 140,000);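 active = readout at or below -70, meaning at least 70% loss of cells showing the perinucleolar compartment, a nuclear body marking cancer cells; inconclusive = readout between -30 and a set limit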
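Compounds are pinned in duplicate onto adhered PC3M cells stably expressing GFP-tagged PTB and incubated 16 h at 37 C. Cells are then fixed, nuclei stained with Hoechst, and PNC-positive cells counted.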
HPGD inh: blocks human HPGD enzyme activity; actives 4.3% (n = 150,000); Potency, µM, most hits filed as inhibitors; P15428; purified HPGD, NADH fluorescence kinetic, PGE2 substrate; active = well fitted inhibition curve with a large enough effect, not every such curve was filed as active; inconclusive = small, poorly fitted or top-dose-only effect, or another doubt; inactive = no such curve, though single readings can be large or run the other way
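20 nM HPGD preincubated 15 min at room temperature with compound in 50 mM Tris-HCl pH 8, 0.01% Tween 20. Started with 1 mM NAD+ and 30 uM prostaglandin E2; NADH fluorescence (360/450 nm) read 5 times over 30-s intervals, last minus first.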
ALDH1A1 block: ALDH1A1 (human) enzyme inhibition | Purified ALDH1A1, NADH fluorescence, propionaldehyde substrate | Potency, µM (doses to about 75.3 µM), actives largely listed as inhibitors | AID 1030 | P00352 | actives 7.3% (n = 220,000); active = well fitted inhibition curve with a large enough effect, not every such curve was filed as active; inconclusive = small, poorly fitted or top-dose-only effect, or another doubt; inactive = no such curve, though single readings can be large or run the other way
Target sequence (P00352 whole entry, looked up): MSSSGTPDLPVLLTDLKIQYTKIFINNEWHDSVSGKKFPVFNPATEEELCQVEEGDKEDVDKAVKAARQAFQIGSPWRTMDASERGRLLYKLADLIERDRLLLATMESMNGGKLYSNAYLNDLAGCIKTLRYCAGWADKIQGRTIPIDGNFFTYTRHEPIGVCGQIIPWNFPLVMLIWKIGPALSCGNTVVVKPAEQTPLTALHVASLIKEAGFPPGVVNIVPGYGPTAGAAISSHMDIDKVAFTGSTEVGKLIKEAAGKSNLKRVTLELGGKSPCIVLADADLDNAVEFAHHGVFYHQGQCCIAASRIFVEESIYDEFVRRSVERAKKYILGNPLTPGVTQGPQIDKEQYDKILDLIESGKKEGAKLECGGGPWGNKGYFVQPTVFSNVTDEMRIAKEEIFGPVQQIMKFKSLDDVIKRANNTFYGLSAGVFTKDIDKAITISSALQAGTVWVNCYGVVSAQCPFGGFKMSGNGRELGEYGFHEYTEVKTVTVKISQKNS
IMPase Li cell: cell-permeable IMPase inhibitors with lithium potentiation. CHO-M1 cells, IP1 TR-FRET (IP-One), carbachol + lithium. actives 0.35% (n = 210,000). Potency, µM (titrated, usually from 59.4 µM), actives largely listed as inhibitors;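 note: IP1 builds up when IMPase is blocked and the TR-FRET signal falls; nearly all actives have a fitted effect of over 50% in size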
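IP1 accumulation measured by competitive TR-FRET in lysed CHO-M1 cells after 30 min compound exposure at 37C, with a small lithium addition to potentiate weak responses. Hill-equation AC50 from ratio and donor-channel data.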
A number is an active result; 0 = inactive; ? = inconclusive; - = not tested or not shown. Unless noted, calls come from the whole dose curve; as a rule, active = well fitted curve in the direction sought with a large enough effect; inconclusive = small, poorly fitted or top-dose-only effect, or another doubt; inactive = no such curve, though single readings can be large; an effect the other way counts as inactive or inconclusive.

SMILES	NPSR antagonist	IMPase cell inh	PNC assembly inh	HPGD inh	ALDH1A1 block	IMPase Li cell
Cc1ccc(N(C(=O)CCC(=O)Nc2nccs2)C(C(=O)NC(C)(C)C)c2ccc(O)cc2)cc1 (centres undefined)	0	-	-	-	0	0
Cc1ccc(NS(=O)(=O)c2ccc(C(=O)NCC3CCCO3)cc2)cc1 (centres undefined)	0	-	-	-	0	0
Cc1nc(C)c(C(=O)NNS(=O)(=O)c2ccc3ccccc3c2)s1	0	-	?	0	?	0
NC(=O)CN1C(=O)C(O)(CC(=O)/C=C\c2ccc3c(c2)OCO3)c2ccccc21 (centres undefined)	0	-	-	-	?	0
O=C(O)c1ccccc1N/N=C\c1ccnc2ccccc12	0	0	0	13µM	?	0
Cc1cccc(Nc2nc3c(S(=O)(=O)c4ccccc4)nnn3c3ccccc23)c1	0	-	-90	?	?	?
Cc1ccccc1C(=O)NNC(=O)/C=C\C(=O)O	0	-	-	-	-	-
CCCCn1nnc(NC(=O)c2ccc(-c3cccc([N+](=O)[O-])c3)o2)n1	0	-	-	-	?	0
CCCCCCC(=O)Nc1ccc(Cl)cn1	0	0	0	0	0	0
Cc1ccc(CC(=O)Nc2nc3c(s2)CCCC3)cc1	0	0	-100.3	0	0	0
O=[N+]([O-])c1ccccc1Nc1ccccc1	0	-	-	0	0	0
O=C(NCc1ccccc1)c1onc(CSc2ccc(F)cc2)c1C(=O)NCCCN1CCOCC1	0	0	0	0	0	0
Cc1cc(NC(=O)CSc2nc3c(sc4ccccc43)c(=O)n2CCc2ccccc2)n[nH]1	0	0	?	0	0	?
COC(=O)C1=C(C)NC(C)=C(C(=O)OC)C1c1ccc(OC(=O)c2oc3ccccc3c2C)c(OC)c1	0	-	0	?	?	0
O=C(CSc1nnnn1-c1ccc2c(c1)OCCO2)OC1CCCCC1	0	0	0	0	5µM	0
Cc1cc(NC2CCCCC2)nc(-c2ccccc2O)n1	0	0	0	-	0	-
COc1ccc(OCCC(=O)OCC(=O)NC2CCCCCCC2)cc1	0	-	-	-	16µM	0
Cc1cc(C)n(CC(O)CN2C(=O)NC(C)(C)C2=O)n1 (centres undefined)	0	0	-107	0	0	0
O=C(NCc1ccco1)Nc1ccc([N+](=O)[O-])cc1	0	-	-	-	0	0
COCCNC(=O)Cn1cnc2sc(C)c(S(=O)(=O)N3CCC(C)CC3)c2c1=O	0	0	0	-	0	-
Brc1ccc(-c2nn3c(-c4ccncc4)nnc3s2)o1	0	0	0	-	?	-
O=C(c1ccccc1)N1CCN(c2ncnc3c2cnn3-c2ccccc2)CC1	0	0	0	0	?	0
Cc1sc2ncnc(SCC(=O)NNC(=O)c3ccco3)c2c1C	0	-	-	-	0	0
O=C(NCCc1ccccc1)c1c(F)cccc1F	0	-	-	-	0	0
COc1ccc(C(=O)N2CCN(c3ncnc4c(-c5ccccc5)nsc34)CC2)cc1	0	0	0	?	2.8µM	0
SMILES	NPSR antagonist	IMPase cell inh	PNC assembly inh	HPGD inh	ALDH1A1 block	IMPase Li cell
C[C@H]1[C@H](C)CC[C@]2(C)CC[C@]3(C)C(=CC[C@@H]4[C@@]5(C)CC[C@@H](O)[C@](C)(C(=O)O)[C@@H]5CC[C@]43C)[C@H]12	0	-	-	-	-	-
O=C(NCCN1CCOCC1)C(Sc1ccccc1)c1ccccc1 (centres undefined)	0	-	-	-	0	-
CC(=O)Nc1ccc(S(=O)(=O)C(C#N)c2nc3ccccc3nc2NCCN2CCOCC2)cc1 (centres undefined)	0	-	-	-	?	0
CCN(CC)c1ccc(C=NCCc2ccc(S(N)(=O)=O)cc2)cc1	0	-	-	-	0.13µM	0
COc1ccc2c(c1)C(=O)[C@@H](OC(=O)NCCOc1ccccc1)[C@H](c1ccc(OC)c(Br)c1)O2	-	-	-	0	0	0
O=S(=O)(c1c(F)cccc1F)N1CCN(C(=S)NCc2ccc3c(c2)OCO3)CC1	0	-	-	-	4µM	0
COc1cc(/C=C2/SC(=NCc3ccccc3)N(Cc3ccccc3)C2=O)ccc1O	?	0	0	0	2.24µM	0
CC1=C(C(=O)Nc2cccc(C)n2)C(c2ccc3c(c2)OCO3)C2=C(CC(c3ccco3)CC2=O)N1 (centres undefined)	0	0	0	?	?	0
Cc1ccc(-n2nnnc2SCC(=O)NNC(=O)c2ccco2)c(C)c1	0	0	0	0	?	0
O=C(C#Cc1ccccc1)c1cccc([N+](=O)[O-])c1	?	0	0	0	?	0
CCCCCCCCCc1nc2sc3c(c2c(=O)n1NC(=O)c1ccccc1[N+](=O)[O-])CC(C)(C)OC3	0	-	0	0	1.41µM	0
O=C(Nc1ccc(N=Nc2ccccc2)cc1)c1cccc(Cl)c1	0	0	-111	0	0	0
O=Cc1cn(-c2ccccc2)nc1-c1ccncc1	0	-	-	-	2.51µM	0
N#C/C(=C\C=C\c1ccccc1[N+](=O)[O-])C(=O)NC1CCCCC1	?	-	-	-	25µM	0
C=CCN(C(=O)CNC(=O)c1ccco1)C(C(=O)NC1CCCCC1)c1ccc(OC)cc1 (centres undefined)	0	0	0	0	0	0
COc1cc(C(=O)Nc2sc3c(c2C(=O)NCc2ccco2)CCCC3)cc(OC)c1OC	0	0	0	?	?	0
C=CCn1c(O)c(N=Nc2ccccc2C)c2ccccc21	0	-	-	-	2.82µM	0
CCn1c(=S)sc2c(=O)n(-c3ccccc3)c(=S)[nH]c21	0	-	-	-	?	0
NS(=O)(=O)c1ccc(NC(=S)NCC2CCCO2)cc1 (centres undefined)	0	-	0	?	28µM	0
COC(=O)Nc1nc(-c2ccccc2)c(C(=O)c2ccc(Cl)cc2)s1	?	0	-102.1	0	0	0
CC(=O)/C(N=Nc1cc(C)ccc1O)=C(\C)O	0	-	-	-	2µM	0
Brc1cc(Br)c2nc(-c3cccs3)ccc2c1	0	?	0	0	0	10µM
O=C(CSc1nnc(-c2ccco2)c(-c2ccco2)n1)c1ccccc1	0	-	-	-	0	0
CCCN1C(=O)/C(=C/c2c(N3CCNC(=O)C3CC(=O)OC)nc3c(C)cccn3c2=O)SC1=S (centres undefined)	?	-	-	-	5.01µM	-
CCOc1ccccc1Nc1nc(-c2sc(C)nc2C)cs1	0	-	-	-	20µM	0
CC(NS(=O)(=O)c1ccc(CCC(=O)N2CCN(C)CC2)cc1)c1ccccc1 (centres undefined)	0	0	-82	0	0	0
COC(=O)c1cc(NC(=O)c2c(Cl)cnn2C)cc(C(=O)OC)c1	0	-	-100.8	0	0	0
COc1ccc(-c2oc(NC(=O)CCl)c(C#N)c2-c2ccc(OC)cc2)cc1	?	0	0	0	2.5µM	0

Source: PubChem BioAssay
